Source: PubChem (several laboratories)
ANO1 activ – mouse TMEM16A channel activation, primary screen; 340,000 compounds, 0.3% hits; Q8BHY3; B-score at 10 µM; HEK293 TMEM16A/YFP-H148Q/I152L, iodide quench fluorescence; stronger effect = lower value; AID 623877;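 active = fluorescence-ratio B-score plate-corrected deviation score at least 3 library SD below zero, with starting fluorescence score within 5 deviations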;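 also: channel opened by trigger with iodide after compound preincubation; score built on the fluorescence ratio of max minus min over baseline; more negative score means more quench and so TMEM16A activation or potentiation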
HTR2A ag – agonists of mouse serotonin 5-HT2A receptor (HTR2A); P35363; CHO-K1 mHTR2A beta-arrestin complementation, luminescence; percent of 30 µM serotonin response; activation, % at 7.6 µM; 360,000 compounds, 0.66% hits;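 active = activation above a run cutoff, the mean activation of all tested compounds plus 3 SD, cut at about 14% in these data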;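 also: 0% = plate median of compound wells and 100% = 30 µM serotonin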
TMEM16A inh – inhibitors of mouse TMEM16A calcium-activated chloride channel; AID 588511; Q8BHY3; HEK293 TMEM16A/YFP iodide influx fluorescence, ionomycin; normalized B-score (activity score, 25-100; higher = stronger inhibition) at 10 µM; 310,000 compounds, 1.2% hits;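 active = ratio plate-corrected score three or more library SD toward inhibition, starting fluorescence score within five deviations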;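 also: score derived from kinetic fluorescence span divided by baseline fluorescence per well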
TLR4 MyD88 comp – inhibitors of human TLR4-MyD88 binding | inhibition, % at 8.4 µM | HeLa CL3-4 TLR4/MyD88 BLA complementation, FRET ratio | 200,000 compounds, 0.18% hits | O00206+Q99836; in the data active = inhibition above about 25%;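 also: 0% = vehicle and 100% = reference inhibitor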
NOD2-RIPK2 inh – NOD2-RIPK2 protein interaction inhibition; CHO BLA complementation NOD2-RIPK2, CCF4 ratio; inhibition, % at 4.98 µM; 360,000 compounds, 0.38% hits; AID 624267; in the data active = inhibition above about 21%;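 also: 0% = vehicle only and 100% = reference blocker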
TLR9-MyD88 block – inhibitors of human TLR9-MyD88 binding; 340,000 compounds, 0.21% hits; inhibition, % at 4.98 µM; CHO BLA complementation TLR9-MyD88, CCF4 FRET ratio;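 active = inhibition above the mean over all tested compounds plus 3 SD, cut at about 21% in these data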;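 also: 0% = DMSO only wells and 100% = clavulanate BLA inhibitor control wells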
Target sequence (Q99836 whole entry, looked up): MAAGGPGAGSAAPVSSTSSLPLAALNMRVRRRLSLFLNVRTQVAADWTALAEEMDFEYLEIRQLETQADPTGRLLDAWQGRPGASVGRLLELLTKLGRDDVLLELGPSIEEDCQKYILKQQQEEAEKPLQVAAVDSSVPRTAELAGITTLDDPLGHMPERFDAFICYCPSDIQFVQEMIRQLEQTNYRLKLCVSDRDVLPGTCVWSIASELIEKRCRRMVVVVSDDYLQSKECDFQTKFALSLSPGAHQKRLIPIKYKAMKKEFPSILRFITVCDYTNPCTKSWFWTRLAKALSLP
Target sequence (Q9NR96 whole entry, looked up): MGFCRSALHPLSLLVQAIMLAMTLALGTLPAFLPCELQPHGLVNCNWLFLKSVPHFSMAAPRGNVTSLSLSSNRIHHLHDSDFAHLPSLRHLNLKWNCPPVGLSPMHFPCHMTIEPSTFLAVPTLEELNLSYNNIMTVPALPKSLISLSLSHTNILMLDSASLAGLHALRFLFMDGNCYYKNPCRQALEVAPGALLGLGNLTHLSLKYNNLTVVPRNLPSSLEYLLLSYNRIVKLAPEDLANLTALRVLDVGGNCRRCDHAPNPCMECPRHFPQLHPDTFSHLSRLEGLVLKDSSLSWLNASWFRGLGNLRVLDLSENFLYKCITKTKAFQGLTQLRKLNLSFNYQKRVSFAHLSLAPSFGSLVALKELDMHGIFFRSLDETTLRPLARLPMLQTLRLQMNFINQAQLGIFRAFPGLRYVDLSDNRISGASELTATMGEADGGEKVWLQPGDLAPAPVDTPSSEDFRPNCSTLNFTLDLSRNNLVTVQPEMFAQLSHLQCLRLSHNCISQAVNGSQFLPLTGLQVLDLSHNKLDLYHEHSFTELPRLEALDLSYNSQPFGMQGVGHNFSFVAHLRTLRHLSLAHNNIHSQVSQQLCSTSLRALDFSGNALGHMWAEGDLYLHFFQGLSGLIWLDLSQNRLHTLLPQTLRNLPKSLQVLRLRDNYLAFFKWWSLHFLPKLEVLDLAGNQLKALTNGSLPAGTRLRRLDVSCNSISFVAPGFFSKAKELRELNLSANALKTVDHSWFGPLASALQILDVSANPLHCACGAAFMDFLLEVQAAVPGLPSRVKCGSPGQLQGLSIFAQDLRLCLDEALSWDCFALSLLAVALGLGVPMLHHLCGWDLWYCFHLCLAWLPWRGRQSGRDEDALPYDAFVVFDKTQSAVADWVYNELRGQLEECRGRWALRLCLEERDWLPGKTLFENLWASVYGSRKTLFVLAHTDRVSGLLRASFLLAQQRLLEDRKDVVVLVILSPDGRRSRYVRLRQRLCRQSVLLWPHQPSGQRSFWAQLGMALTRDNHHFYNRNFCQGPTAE
Starred values were filed as active, the others as inactive; i = inactive; nt = no result given. Compounds with a hit are over-represented: about 2.4% of the library has one in this group of screens.

SMILES	ANO1 activ	HTR2A ag	TMEM16A inh	TLR4 MyD88 comp	NOD2-RIPK2 inh	TLR9-MyD88 block
Cc1ccc(NC(=O)c2ccc3c(c2)C(=O)N(CC2CCCO2)C3=O)cc1C (configuration not stated)	i	0.5	i	-3.7	0.1	-11.6
CCn1c(SCC(=O)Nc2ccc(OC)cc2OC)nc2nc3c(cc2c1=O)COC(C)(C)C3	i	0.6	i	nt	-3.7	-11.8
CCOc1ccc(/C(O)=C2\C(=O)C(=O)N(CCN(C)C)C2c2cccc(OC)c2OC)cc1Cl (configuration not stated)	i	-1.6	i	-11.4	5.1	2.0
CN(C)c1cccc(CNC(=O)c2ccc3sc([C@H]4C[C@H](O)[C@@H](CO)O4)nc3c2)c1	nt	0.8	nt	nt	-17.6	nt
Cc1ccc(S(=O)(=O)N2CCN=C2SCc2cccnc2)cc1	i	4.8	i	1.1	3.0	-0.3
O=S(=O)(NCC1(N2CCOCC2)CCCCC1)c1ccc(Cl)cc1C(F)(F)F	-18*	3.5	i	nt	3.3	-6.2
Cc1cc(Cl)ccc1OC(C)C(=O)Nc1ccc(S(=O)(=O)Nc2cnc3ccccc3n2)cc1 (configuration not stated)	i	3.6	100*	7.2	-4.1	2.1
COc1cccc(CN(CC2CCCO2)S(=O)(=O)c2ccc(-n3cnnn3)c(OC)c2)c1 (configuration not stated)	i	-1.7	i	-4.0	8.6	-1.2
C/C(=C\C(=O)c1ccc(Br)cc1)NCc1ccc2c(c1)OCO2	i	0.0	100*	13.6	-1.3	6.6
CC1=C(C(=O)OCc2ccccc2)C(c2cccc(Br)c2)NC(=O)N1 (configuration not stated)	i	2.6	i	nt	-2.6	-4.1
CCOc1ccc(-n2c(C)cc(/C=C3/C(=N)N4C(=NC3=O)SN=C4S(C)(=O)=O)c2C)cc1	-6.25*	6.7	i	-9.7	-5.6	2.1
CN(c1ccccc1)S(=O)(=O)c1cccc(C(=O)NNC(=O)c2ccccc2)c1	i	3.5	25*	-20.3	0.8	0.9
CSc1nnc2c3c4c(sc3c(=O)n(-c3ccccc3)n12)CC(C)(C)OC4	i	2.2	i	10.7	-12.5	2.3
Cc1ccc(C2CC(=O)c3cnc(N4CCN(c5ccccc5)CC4)nc3C2)cc1 (configuration not stated)	i	-0.3	i	-0.9	-13.9	-7.5
Cc1ccc(CCNC(=O)C2CC(=O)N(CCc3ccccc3)C2)cc1 (configuration not stated)	i	-2.4	i	nt	4.1	9.3
COc1cccc(NC(=O)CN2C(=O)NC(C)(CCC(C)C)C2=O)c1 (configuration not stated)	i	-0.8	i	1.6	-5.5	2.0
C/C(=N/OC(=O)c1ccccc1Br)c1ccc(C)cc1	i	3.4	25*	nt	-2.6	-8.0
Cc1ccc(/C=N/Nc2ncc(Cl)cc2Cl)s1	i	0.1	25*	-7.5	-4.0	-6.9
COC(=O)c1ccc(CN(c2ccc(C(=O)O)c(O)c2)S(=O)(=O)c2ccc(Cl)c([N+](=O)[O-])c2)cc1	i	3.9	100*	nt	-1.4	-15.1
Cc1ccc(S(=O)(=O)N(C)c2c(C)ccc(S(=O)(=O)N3CCN(C)CC3)c2C)cc1	i	-1.2	i	-0.9	-2.3	-5.3
O=C(c1ccoc1)N1CCC2(CC1)Oc1ccc(Cl)cc1C(=O)C21CC(c2ccccc2)=NO1 (configuration not stated)	i	-2.0	i	nt	-2.3	4.5
CCOC(=O)c1sc(NC(=O)c2cc(-c3ccccc3)nc3ccccc23)c(C#N)c1C	i	-2.6	100*	-5.5	-3.3	-6.3
O=C(CCc1nc2ccccc2c(=O)[nH]1)Nc1ccc(F)cc1	i	2.0	i	-0.6	-12.6	5.3
O=C(O)c1ccc(/C=N\Nc2ccc(S(=O)(=O)N3CCOCC3)cc2[N+](=O)[O-])cc1	i	1.9	i	nt	-4.7	-12.2
CC(C)(C)n1nnnc1C(c1ccccc1)N1CCN(C/C=C/c2ccccc2)CC1 (configuration not stated)	nt	-3.5	nt	nt	-8.4	nt
SMILES	ANO1 activ	HTR2A ag	TMEM16A inh	TLR4 MyD88 comp	NOD2-RIPK2 inh	TLR9-MyD88 block
O=C(Nc1ccc(N2CCOCC2)cc1)c1ccc2nc(-c3ccco3)c(-c3ccco3)nc2c1	i	0.6	i	5.4	-8.4	-5.4
CN(Cc1nc(-c2ccc(Cl)cc2)no1)C(=O)c1ccc2c(c1)OCO2	i	-2.7	25*	nt	-11.9	1.1
O=C1/C(=C/c2ccc(N3CCOCC3)o2)SC(=Nc2ccccc2)N1CCc1c[nH]c2ccccc12	i	-8.1	i	13.5	47.4*	14.4
C/C(=N\Nc1nc(C)c(C)s1)c1ccc([N+](=O)[O-])cc1	-20.7*	-5.1	i	13.7	1.0	12.5
Cc1ccc(Cl)cc1N1CCN(S(=O)(=O)N2CCCCC2)CC1	-9.75*	-3.7	i	14.0	-1.3	6.2
Cc1cc(C(=O)NN=Cc2ccc(-c3ccc(F)cc3)o2)c(C)o1	i	-5.0	nt	nt	-13.2	-11.6
N#CC1=C(N)NC(SCC(=O)c2ccccc2)=C(C#N)C12CCCC2	i	2.0	i	-3.8	-11.7	1.2
CCCOC(=O)c1ccc(NC(=O)c2ccccc2OC)cc1	i	2.6	i	2.6	-13.0	-3.1
Cc1cc(C)cc(NC(=S)Nc2ccc(Cl)c(Cl)c2)c1	-9.58*	-2.4	100*	8.1	-3.4	-1.2
CCCCc1ccc(NC(=S)NCc2cccs2)cc1	i	-0.6	100*	-16.0	-7.6	-6.8
O=C(Oc1cc2oc(=O)cc(-c3ccccc3)c2cc1Cl)C1CCCCC1	i	0.3	i	20.1	28.6*	17.1
CNS(=O)(=O)c1cccc(C(=O)OCc2cc(=O)oc3c(C)c(O)ccc23)c1	i	3.9	100*	nt	-0.8	0.4
CCOC(=O)C1=C(C)N=c2s/c(=C/c3ccc(OCC(=O)O)cc3)c(=O)n2C1c1ccc(OC)cc1OC (configuration not stated)	i	8.7	i	nt	-2.5	4.1
CCOC(=O)COc1ccc2nsnc2c1	i	-0.4	i	1.8	-13.5	-1.4
O=C(c1ccccc1Sc1c(Cl)cccc1[N+](=O)[O-])N1CCOCC1	i	-1.0	i	-15.7	-1.6	7.7
COc1cccc(CN2CCc3ccc(NC(=O)CCc4ccc(C)cc4)cc3C2)c1O	i	-1.7	25*	nt	-7.1	-1.5
CCN(CC)c1ccc(/C=N/OCC(=O)Nc2cccc(C)c2)cc1	i	0.8	25*	-0.4	-1.6	3.7
